Outcome and AC50 data for 14 compounds are collected here from PubChem BioAssay (EPA / NIEHS).

Inconclusive results are not listed. Active and inactive are the calls of the source. How the source made its calls, unless noted: active means hit-call score of the fitted dose curve at least 0.9, where 1 is the maximum; inactive means score below 0.9.

A short description of assay [1]: CCTE_Deisenroth_AIME_96WELL_CTox_Inactive: Cytotoxicity Assessment (CTOX) in CCTE's 96-well Estrogen Receptor Transactivation Assay without AIME metabolic competence (metabolism negative), Deisenroth Lab (AID 2284029; active means hit-call score of the fitted dose curve at least 0.9, where 1 is the maximum). Put shortly: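 Metabolism-negative mode: alginate-water lids without rat S9, 2 h pre-incubation of 10-point series (0.002 - 200 uM). Conditioned medium on VM7Luc4E2 cells 24 h; loss of fluorescent live-cell protease signal marks cytotoxicity.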

The test system of the next assay is DIO2 (gene 1734). The assay is described as follows: CCTE_GLTED_hDIO2: CCTE's human Deiodinase 2 (DIO2) Inhibition Assay, Great Lakes Toxicology and Ecology Division (GLTED) Lab (AID 2284050; active means hit-call score of the fitted dose curve at least 0.9, where 1 is the maximum). The essentials: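 Iodide released by human deiodinase 2 over 3 h with test chemical, measured spectrophotometrically via Sandell-Kolthoff cerium/arsenic reaction. Run n=3; inhibition referenced to DMSO.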

Assay [2] is described as follows: CCTE_Deisenroth_AIME_384WELL_CTox_Active: Cytotoxicity Assessment (CTOX) in CCTE's 384-well Estrogen Receptor Transactivation Assay with AIME metabolic competence (metabolism positive), Deisenroth Lab (AID 2284037; active means hit-call score of the fitted dose curve at least 0.9, where 1 is the maximum;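 further: chemicals first conditioned 2 h by alginate-bound induced rat liver S9 before cells; activity means signal loss indicating cell death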). Put shortly: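 VM7Luc4E2 breast cells received medium pre-incubated 2 h with chemical over alginate microspheres holding induced male Sprague Dawley rat liver S9; viability read 24 h later by protease-substrate fluorescence. Loss of signal, bidirectional fit, 0.002–200 uM.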

Assay [3] is described as follows: CCTE_Deisenroth_AIME_384WELL_CTox_Inactive: Cytotoxicity Assessment (CTOX) in CCTE's 384-well Estrogen Receptor Transactivation Assay without AIME metabolic competence (metabolism negative), Deisenroth Lab (AID 2284039; active means hit-call score of the fitted dose curve at least 0.9, where 1 is the maximum;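 further: cell viability via live-cell protease substrate cleaved to fluorescent probe; cells exposed 24 h to medium preincubated 2 h with alginate-water beads without S9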). The essentials:
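Fluorescent protease-substrate viability readout after 24 h exposure of VM7Luc4E2 cells to conditioned medium. Chemicals (0.002–200 uM) first sat 2 h over alginate-water beads, no S9. Data fitted bidirectionally, loss of signal meaning viability loss.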

The nature of assay [4]: CCTE_Shafer_MEA_dev_firing_rate_mean: CCTE's Neural Network Formation Assay for Mean Firing Rate, Shafer Lab (AID 2284031). The essentials: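 Spike frequency (spikes/recording length, averaged over active electrodes) was recorded on days 5, 7, 9 and 12 and collapsed to AUC; rat cortical cultures received compound continuously over 12 days of network development.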
A short description of assay [5]: CCTE_Shafer_MEA_dev_per_burst_spike_percent: CCTE's Neural Network Formation Assay for Percent of Spikes in a Burst, Shafer Lab (AID 2284032). Put shortly: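 Value is trapezoidal AUC over recordings on days 5, 7, 9 and 12 of the well-mean fraction of spikes falling in single-electrode bursts; rat cortical cultures exposed continuously from plating, treatment renewed DIV 5 and 9, fitted downward against DMSO.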

Assay [6] is described as follows: CCTE_Shafer_MEA_dev_active_electrodes_number: CCTE's Neural Network Formation Assay for Number of Active Electrodes, Shafer Lab (AID 2284040; active means hit-call score of the fitted dose curve at least 0.9, where 1 is the maximum). Put shortly: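 Counts electrodes per well firing at least 5 spikes/min, recorded on days 5, 7, 9 and 12 in rat cortical cultures dosed continuously from plating (treatment refreshed DIV 5, 9). Value is the area under the curve over recordings, fitted downward relative to DMSO.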

Assay [7] in a line: CCTE_Shafer_MEA_dev_burst_rate: CCTE's Neural Network Formation Assay for Burst Rate, Shafer Lab (AID 2284042). Put shortly: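 Exposure ran continuously over 12 days of network development in rat cortical cultures, with compound refreshed during full media changes on DIV 5 and 9. Single-electrode bursts per recording time, well-mean over active electrodes, trapezoidal AUC across days 5–12, fitted downward relative to DMSO.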

The nature of assay [8]: CCTE_Shafer_MEA_dev_bursting_electrodes_number: CCTE's Neural Network Formation Assay for Number of Bursting Electrodes, Shafer Lab (AID 2284043; active means hit-call score of the fitted dose curve at least 0.9, where 1 is the maximum;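 on AC50: potency is for loss of bursting electrodes relative to DMSO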). The essentials:
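Counted: electrodes with burst rate ≥1 per 2 min in each well. Cells: primary rat cortex, 1.5 x 10^5/well, on 16-electrode MEA wells. Exposure: DIV 0–12, compound renewed DIV 5 and 9. Recording days 5, 7, 9, 12; AUC vs DMSO baseline.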

A short description of assay [9]: CCTE_Shafer_MEA_dev_per_burst_interspike_interval: CCTE's Neural Network Formation Assay for Burst Interspike Interval, Shafer Lab (AID 2284044).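 On AC50: potency for a decrease of within-burst interspike interval below DMSO level.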 The essentials:
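Neurons from rat cortex plated onto PEI-coated MEA wells with laminin […] at 1.5 x 10^5 cells/well, then treated from day 0. Media and compound fully replaced on DIV 5 and 9. Extracellular spontaneous firing recorded four times; interspike interval per burst summarised as AUC.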

Assay [10] in a line: CCTE_Shafer_MEA_dev_burst_duration_mean: CCTE's Neural Network Formation Assay for Mean Burst Duration, Shafer Lab (AID 2284045). Put shortly:
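Network-formation assay in primary rat cortical neurons; treatment spans twelve days of development. Mean burst duration per well is integrated by trapezoidal AUC and fitted in the loss-of-signal direction against DMSO baseline.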

Assay [11] in a line: CCTE_Shafer_MEA_dev_interburst_interval_mean: CCTE's Neural Network Formation Assay for Mean Interburst Interval, Shafer Lab (AID 2284046).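 Further: curve fitted for decrease in interburst interval relative to DMSO.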 The essentials: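 Primary rat cortical neurons on PEI-coated 48-well MEA plates (laminin added with cells at plating) (16 electrodes/well), exposed from plating day 0 with renewal at DIV 5 and 9. Mean inter-burst interval averaged over bursting electrodes, AUC across days 5, 7, 9, 12; DMSO baseline.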

Assay [12] is described as follows: CCTE_Shafer_MEA_dev_inter_network_spike_interval_mean: CCTE's Neural Network Formation Assay for Mean Inter-network Spike Interval, Shafer Lab (AID 2284047). The essentials:
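Mean time between consecutive network-spike peaks, recorded extracellularly (adaptive spike detection) on DIV 5, 7, 9 and 12, summarized as trapezoidal AUC. Rat cortical cultures on MEAs dosed continuously days 0–12, re-dosed at feeds; loss-of-signal fit relative to DMSO.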

A short description of assay [13]: CCTE_Shafer_MEA_dev_network_spike_number: CCTE's Neural Network Formation Assay for Number of Network Spikes, Shafer Lab (AID 2284048).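 Further: synchronized bursts across electrodes counted on days 5 7 9 12 and integrated as AUC.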 Put shortly: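 Extracellular recordings from 16-electrode wells track network formation in rat cortical cultures under continuous treatment from plating. The endpoint is network spike number, expressed as AUC across DIV 5–12 relative to DMSO vehicle.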

The nature of assay [14]: CCTE_Shafer_MEA_dev_network_spike_peak: CCTE's Neural Network Formation Assay for Mean Number of Electrodes in Network Spike, Shafer Lab (AID 2284049).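 On AC50: fitted for loss of signal meaning fewer electrodes in network spikes than DMSO.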 The essentials:
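Continuous 12-day exposure of rat cortical cultures, starting at plating, on MEA plates. Endpoint: electrodes participating in network-spike peaks, AUC across DIV 5–12, DMSO as negative control.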

Assay [15] in a line: CCTE_Shafer_MEA_dev_spike_duration_mean: CCTE's Neural Network Formation Assay for Mean Spike Duration, Shafer Lab (AID 2284051).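 On AC50: potency for a decrease in mean network spike duration versus DMSO.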 The essentials:
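Spontaneous activity was recorded on days 5, 7, 9 and 12 from rat cortical cultures grown on microelectrode arrays and dosed continuously from day 0, with media and compound renewed after the DIV 5 and 9 recordings. Network-spike duration was collapsed by area under the curve.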

Assay [16] can be described thus: CCTE_Shafer_MEA_dev_network_spike_duration_std: CCTE's Neural Network Formation Assay for Standard Deviation of Network Spike Duration, Shafer Lab (AID 2284052).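 Further: hits are decreases in network spike duration SD versus DMSO vehicle.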 The essentials: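 Network spike duration variability was collapsed across recordings on days 5, 7, 9 and 12 by trapezoidal area-under-curve and fitted downward against DMSO. Cultures were rat cortical neurons on PEI-coated MEA plates, dosed continuously from plating, refed with compound DIV 5/9.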

Assay [17] in a line: CCTE_Shafer_MEA_dev_per_network_spike_spike_number_mean: CCTE's Neural Network Formation Assay for Mean Number of Spikes in a Network Spike, Shafer Lab (AID 2284053). Put shortly:
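Mean spike count within each network spike, taken in a 0.05 s window at its peak, was recorded on days 5, 7, 9 and 12 and integrated as trapezoidal area under the curve. Rat cortical cultures on MEA plates received continuous compound from day 0, refreshed at medium changes on DIV 5 and 9.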

Assay [18] has as its target Estrogen receptor (Homo sapiens) (UniProt P03372). The experiment in a line: CCTE_Deisenroth_AIME_384WELL_LUC_Inactive: CCTE's 384-well Estrogen Receptor Transactivation Assay without AIME metabolic competence (ERTA luciferase; metabolism negative), Deisenroth Lab (AID 2284038; active means hit-call score of the fitted dose curve at least 0.9, where 1 is the maximum;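 further: hits raise estrogen receptor luciferase signal so potencies reflect agonists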). The essentials: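 VM7Luc4E2 ER transactivation, luciferase bioluminescence after 24 h, using medium pre-incubated 2 h with S9-free alginate microspheres. Concentrations 0.002–200 uM; gain of signal fitted relative to 17beta-estradiol.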

The target is the same in assay [19]. The assay is described as follows: CCTE_Deisenroth_AIME_384WELL_LUC_Active: CCTE's 384-well Estrogen Receptor Transactivation Assay with AIME metabolic competence (ERTA luciferase; metabolism positive), Deisenroth Lab (AID 2284030; active means hit-call score of the fitted dose curve at least 0.9, where 1 is the maximum). Put shortly: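 AIME metabolism-positive mode: chemicals 0.002 - 200 uM, 2 h with alginate-bound PB/BNF-induced rat S9 → medium to VM7Luc4E2 ERTA, 24 h → luciferase. Positive fit vs 17beta-estradiol; n=4 typical.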

Estrogen receptor (Homo sapiens), sequence (P03372 whole entry, looked up): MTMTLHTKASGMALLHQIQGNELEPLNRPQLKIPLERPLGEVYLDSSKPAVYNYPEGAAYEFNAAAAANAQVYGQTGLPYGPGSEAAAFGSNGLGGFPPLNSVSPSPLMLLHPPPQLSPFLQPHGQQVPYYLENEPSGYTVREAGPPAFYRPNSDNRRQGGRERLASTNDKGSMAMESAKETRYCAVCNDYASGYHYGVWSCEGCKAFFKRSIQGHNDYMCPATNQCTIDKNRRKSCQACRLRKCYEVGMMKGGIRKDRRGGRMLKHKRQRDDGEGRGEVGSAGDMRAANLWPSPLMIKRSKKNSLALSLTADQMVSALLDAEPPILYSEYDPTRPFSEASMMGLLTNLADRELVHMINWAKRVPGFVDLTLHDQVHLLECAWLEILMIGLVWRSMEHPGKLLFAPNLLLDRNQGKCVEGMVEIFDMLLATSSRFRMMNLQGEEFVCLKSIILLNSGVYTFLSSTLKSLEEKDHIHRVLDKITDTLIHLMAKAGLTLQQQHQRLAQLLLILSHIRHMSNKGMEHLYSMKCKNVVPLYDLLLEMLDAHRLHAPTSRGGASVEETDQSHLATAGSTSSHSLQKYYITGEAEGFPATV

Turning to `CC(C)(C)c1ccc(OC(=O)c2ccccc2O)cc1`, the compound was classed as inactive in assay [1].
As to `CC(C)C1=CC2=CC[C@@H]3[C@](C)(CCC[C@@]3(C)C(=O)O)[C@H]2CC1`, the concentration at half-maximal activity (AC50) in the assay with DIO2 (gene 1734) was 100 µM (active).
Take `Oc1ccc(Cl)cc1Cc1cc(Cl)ccc1O`: the values for the AC50 (in assay [2]; in assay [3]; with DIO2 (gene 1734)) were 102 µM (active), 100 µM (active) and 88.4 µM (active), respectively.
With `CC=CC(F)(F)C(F)(F)C(F)(F)F`, the result in assay [4], in assay [5], in assay [6], in assay [7], in [8] and in assay [9] was inactive. Moreover, the outcome in [10], in assay [11], in [12], in [13], in [14] and in assay [15] was inactive. In addition, the call in assay [16] and in assay [17] was inactive.
For the compound `c1ccc2c(c1)ccc1cc3c(ccc4ccccc43)cc12`, the result in assay [4], in [5], in assay [18], in [3], in assay [6] and in assay [7] was inactive. Also, the result in [8], in assay [9], in [10], in assay [11], in [12] and in assay [13] was inactive. For the same compound, the compound was classed as inactive in assay [14], in assay [15], in assay [16] and in [17].
With `FC(F)=C(F)OC(F)(F)C(F)(F)C(F)(F)F`, the compound was classed as inactive in assay [4], in assay [5], in assay [7], in assay [9], in assay [10] and in assay [11]. For the same compound, the compound was called inactive in assay [12], in assay [13], in assay [14], in assay [15], in assay [16] and in [17].
On to `Cc1ccc(N/N=c2\c(=O)cc/c(=N/Nc3ccc(S(=O)(=O)O)cc3)c2=O)c(C)c1`, for which the compound was classed as inactive with DIO2 (gene 1734).
Turning to `CCCCCCCCCCCCCOP(=O)(O)O`, the AC50 in the assay with DIO2 (gene 1734) is 80.5 µM (active).
For `CCCCCCCC[N+](C)(CCCCCCCC)CCCCCCCC`, the figures for the half-maximal activity concentration (AC50) (in [2]; in assay [3]; in the assay on DIO2 (gene 1734)) were 39.3 µM (active), 19.2 µM (active) and 20.6 µM (active), respectively.
In the case of `N[C@H]1C(O)O[C@H](CO)[C@H](O)[C@@H]1O` (stereo partly drawn), the compound was called inactive in [4], in assay [5], in [7], in [10], in [11] and in assay [12]. The outcome in assay [13] and in assay [16] was inactive. Besides, the AC50 is 24.8 µM (active) in [8]; 2.98 µM (active) in assay [9]; 25.4 µM (active) in assay [14]; 25.3 µM (active) in [15]; 25.6 µM (active) in [17].
For `O=C(C(Cl)Cl)N1CCOC12CCCCC2`, the result in assay [19] and in [18] was inactive. Besides, the AC50 in [3] is 19.8 µM (active).
Consider `CCCCC/C=C\C/C=C\CCCCCCCC(=O)OC`, for which the concentration at half-maximal activity (AC50) in the assay with DIO2 (gene 1734) is 46 µM (active).
`CCCCC(CC)CCC(CC(C)C)OS(=O)(=O)O` (stereo not drawn): the compound was called inactive in assay [19], in [18] and in [3].
With `CCCCCCCC/C=C\CCCCCCCC(=O)O`, in the assay on DIO2 (gene 1734), the AC50 was 79.4 µM (active).
